In PubChem BioAssay:
Unmarked numbers belong to inactive results. Where a call stands in place of a potency, no number is given. For part of these data: Potency and affinity values are given separately. Activity calls are given as the source filed them. Unless noted, how the calls were made is not given here.

Tests used:
[1] = antimalarial activity against Dd2 strain (AID 2302;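 active means growth inhibition above 50% at the single 2 µM test dose, taken to imply half-maximal potency below 2 µM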); conditions: P. falciparum Dd2 in RBCs, LDH growth readout, 72 h; at 2 µM; hits give high values
[2] = HepG2 cytotoxicity, primary screen, cytotoxicity control for P. falciparum antimalarial project, cell-based, ATP luminescence (AID 2303;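 active means inhibition above 50%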); conditions: HepG2 viability, 24-48 h, at 10 µM, hits give high values
[3] = biological target: L-lactate dehydrogenase (Plasmodium falciparum (isolate CDC / Honduras)) (UniProt Q27743); assay: PfLDH activity inhibition – cell lysate, 3D7 strain, counter-screen for P. falciparum growth inhibition project (AID 2304); conditions: P. falciparum 3D7 crude extract, LDH APAD/NBT absorbance; at 2 µM; hits give high values
[4] = inhibition of 3D7 malaria parasite growth – strain 3D7 (AID 2306); conditions: P. falciparum 3D7 erythrocytic growth, LDH absorbance, 72 h; at 2 µM; hits give high values
[5] = biological target: Calcium-dependent protein kinase 1 (Plasmodium falciparum (isolate 3D7)) (UniProt P62344); assay: PfCDPK1 kinase inhibitors, biochemical, TCAMS library (AID 1159585; cut-off not given, nearly all actives have IC50 up to about 0.98 µM;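 further: inhibitors leave more ATP so luminescence rises with inhibition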); conditions: recombinant PfCDPK1, Kinase-Glo ATP depletion luminescence
[6] = biological target: Plasmodium falciparum protein kinase 6 (PK6, PF3D7_1337100) (UniProt Q8IDW1); assay: PfPK6 kinase inhibitors, biochemical, TCAMS library (AID 1159586); conditions: recombinant PfPK6, Kinase-Glo ATP depletion luminescence
[7] = biological target: Protein kinase 7 (PK7), Plasmodium falciparum 3D7 (PF3D7_0213400) (UniProt Q7YTF7); assay: inhibition of Plasmodium PK7 catalytic activity – biochemical, TCAMS antimalarial set, Kinase-Glo luminescence (AID 1159587); conditions: recombinant PfPK7, Kinase-Glo ATP depletion luminescence
[8] = biological target: Calcium-dependent protein kinase 4 (Plasmodium falciparum (isolate 3D7)) (UniProt Q8IBS5); assay: PfCDPK4 kinase inhibitors, biochemical, TCAMS library (AID 1159588; cut-off not given, nearly all actives have IC50 up to about 0.91 µM); conditions: recombinant PfCDPK4, Kinase-Glo ATP depletion luminescence
Calcium-dependent protein kinase 4 (Plasmodium falciparum (isolate 3D7)), sequence (Q8IBS5 whole entry, looked up): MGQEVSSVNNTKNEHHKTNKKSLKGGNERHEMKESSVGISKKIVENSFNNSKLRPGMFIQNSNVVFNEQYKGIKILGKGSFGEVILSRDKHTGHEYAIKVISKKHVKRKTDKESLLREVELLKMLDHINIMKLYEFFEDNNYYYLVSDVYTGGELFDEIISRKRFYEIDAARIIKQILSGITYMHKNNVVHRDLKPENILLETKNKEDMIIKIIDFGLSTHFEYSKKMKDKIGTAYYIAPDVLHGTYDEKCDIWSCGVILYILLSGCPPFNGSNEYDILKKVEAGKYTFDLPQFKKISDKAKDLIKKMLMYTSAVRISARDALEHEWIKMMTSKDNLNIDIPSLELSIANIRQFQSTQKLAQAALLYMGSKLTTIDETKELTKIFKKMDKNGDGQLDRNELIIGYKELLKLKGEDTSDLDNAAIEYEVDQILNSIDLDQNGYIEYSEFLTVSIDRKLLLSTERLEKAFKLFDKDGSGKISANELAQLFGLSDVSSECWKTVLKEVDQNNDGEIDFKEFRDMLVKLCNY

Calcium-dependent protein kinase 1 (Plasmodium falciparum (isolate 3D7)), sequence (P62344 whole entry, looked up): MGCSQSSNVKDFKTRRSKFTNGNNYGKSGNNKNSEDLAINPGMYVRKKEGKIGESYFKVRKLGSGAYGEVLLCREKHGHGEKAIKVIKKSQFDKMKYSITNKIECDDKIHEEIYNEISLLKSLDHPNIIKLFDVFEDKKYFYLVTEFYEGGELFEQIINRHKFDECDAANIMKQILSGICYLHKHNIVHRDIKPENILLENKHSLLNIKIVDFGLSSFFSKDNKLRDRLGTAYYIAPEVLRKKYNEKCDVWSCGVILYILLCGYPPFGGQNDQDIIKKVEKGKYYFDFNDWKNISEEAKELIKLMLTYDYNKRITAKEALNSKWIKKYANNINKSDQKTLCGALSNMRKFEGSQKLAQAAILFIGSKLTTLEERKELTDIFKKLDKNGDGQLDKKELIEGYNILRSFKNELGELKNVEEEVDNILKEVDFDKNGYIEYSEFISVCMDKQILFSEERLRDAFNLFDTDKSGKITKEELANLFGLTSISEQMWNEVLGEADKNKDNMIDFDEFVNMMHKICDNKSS
Protein kinase 7 (PK7), Plasmodium falciparum 3D7 (PF3D7_0213400), sequence (Q7YTF7 1-343): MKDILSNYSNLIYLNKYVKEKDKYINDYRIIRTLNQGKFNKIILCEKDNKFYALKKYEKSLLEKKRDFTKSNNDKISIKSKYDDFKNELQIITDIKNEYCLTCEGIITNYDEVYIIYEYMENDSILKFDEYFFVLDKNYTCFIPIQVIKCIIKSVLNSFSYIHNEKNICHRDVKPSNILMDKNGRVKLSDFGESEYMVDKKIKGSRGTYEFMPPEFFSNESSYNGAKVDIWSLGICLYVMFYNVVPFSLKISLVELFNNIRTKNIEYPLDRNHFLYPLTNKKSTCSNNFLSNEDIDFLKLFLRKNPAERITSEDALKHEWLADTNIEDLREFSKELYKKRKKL
L-lactate dehydrogenase (Plasmodium falciparum (isolate CDC / Honduras)), sequence (Q27743 whole entry, looked up): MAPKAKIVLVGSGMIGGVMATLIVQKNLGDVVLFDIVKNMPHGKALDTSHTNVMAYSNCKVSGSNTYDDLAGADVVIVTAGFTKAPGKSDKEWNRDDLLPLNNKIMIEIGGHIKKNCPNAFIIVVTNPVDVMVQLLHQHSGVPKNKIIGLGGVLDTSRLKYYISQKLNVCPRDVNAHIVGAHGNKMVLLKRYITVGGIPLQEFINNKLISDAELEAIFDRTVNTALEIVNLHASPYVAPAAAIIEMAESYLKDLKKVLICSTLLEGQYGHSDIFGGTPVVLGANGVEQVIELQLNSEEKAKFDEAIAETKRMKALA
Plasmodium falciparum protein kinase 6 (PK6, PF3D7_1337100), sequence (Q8IDW1 1-305): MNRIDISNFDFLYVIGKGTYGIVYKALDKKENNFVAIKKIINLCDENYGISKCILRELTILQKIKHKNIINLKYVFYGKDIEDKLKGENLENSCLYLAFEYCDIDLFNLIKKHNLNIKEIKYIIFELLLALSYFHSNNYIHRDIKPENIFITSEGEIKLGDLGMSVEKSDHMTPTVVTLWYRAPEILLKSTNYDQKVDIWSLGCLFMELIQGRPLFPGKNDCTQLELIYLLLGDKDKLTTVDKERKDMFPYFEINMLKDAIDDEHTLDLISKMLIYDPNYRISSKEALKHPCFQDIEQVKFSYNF

Structure (SMILES)	growth inhibition [1]	inhibition [2]	inhibition [3]	growth inhibition [4]	outcome [5]	outcome [6]	outcome [7]	outcome [8]
CC(C)CC1c2[nH]c3ccccc3c(=O)c2CN1C(=O)OC(C)(C)C (stereo not drawn)	96% (active)	2%	-4%	97% (active)	inactive	inactive	inactive	inactive
COCCNCc1ccc(-c2cccc(CN(C(=O)NCCc3ccccc3)C3CCN(Cc4ccccc4)CC3)c2)cc1	90% (active)	25%	-4%	88% (active)	inactive	inactive	inactive	inactive
O=S(=O)(NCCN1CCCC1)c1cccc(-c2ccc(CNCc3ccsc3)cc2)c1	31%	33%	6%	101% (active)	inactive	inactive	inactive	inactive
COc1ccc2nccc([C@@H](O)CN3CCC(NCc4nc5c(F)cc(F)cc5[nH]4)CC3)c2c1	64% (active)	19%	0%	99% (active)	inactive	inactive	inactive	inactive
CC(CCc1ccccc1)NCC(O)c1ccc2c3c(cccc13)S(=O)(=O)N2C (stereo not drawn)	99% (active)	16%	3%	99% (active)	inactive	inactive	inactive	inactive
COC(=O)c1cccc(CN(CCC(O)(C(F)(F)F)C(F)(F)F)C(=O)CC2CCCC2)c1	53% (active)	-1%	0%	98% (active)	inactive	inactive	inactive	inactive
CC(=O)Nc1cccc(C(=O)Nc2cccc(-c3ccc(-c4nc5ccc(C(F)(F)F)cc5[nH]4)s3)c2)c1	46%	80% (active)	-3%	98% (active)	inactive	inactive	inactive	inactive
O=S(=O)(c1c(Cl)cc(Cl)cc1Cl)N1CCCCC(c2ccc(Cl)cc2)=N1	93% (active)	11%	3%	95% (active)	inactive	inactive	inactive	inactive
CC(=O)Nc1ccc(C(=O)Nc2ccc(-c3cccc(-c4nc5ccc(C(F)(F)F)cc5[nH]4)c3)cc2)cn1	98% (active)	29%	-2%	102% (active)	inactive	inactive	inactive	inactive
O=C(/C=C/c1ccc(Cl)c(Cl)c1)NC1CCN(Cc2cccc(O)c2)CC1	-1%	-3%	-1%	94% (active)	inactive	inactive	inactive	inactive
COc1ccc(CNCCCCCNCc2ccc(Cl)c(Cl)c2)cc1Cl	43%	42%	0%	98% (active)	inactive	inactive	inactive	inactive
Nc1c(Cl)cc(C(O)CNCCCCCOCCc2ccc3ccccc3n2)cc1Cl (stereo not drawn)	97% (active)	9%	-1%	98% (active)	inactive	inactive	inactive	inactive
COc1cc2nc(NCCc3cccc(Cl)c3)nc(NCc3ccccc3)c2cc1OC	101% (active)	97% (active)	0%	101% (active)	inactive	inactive	inactive	inactive
CCCCCCOc1ccc(C(N)=NCc2ccccc2)c2c1CCCC2	35%	62% (active)	-3%	96% (active)	inactive	inactive	inactive	inactive
COc1ccc(CN2CCCN(Cc3cccc(NC(=O)c4cc5ccccc5s4)c3)CC2)cc1	32%	32%	5%	94% (active)	inactive	inactive	inactive	inactive
CCOC(=O)c1ccc(NC(=O)Nc2ccc(-c3ccc(-c4nc5ccc(C(F)(F)F)cc5[nH]4)cc3)cc2)cc1	52% (active)	20%	-2%	102% (active)	inactive	inactive	inactive	inactive
CCN(CC)CCOc1cc2c(cc1Br)-c1cc(Br)c(OCCN(CC)CC)cc1C2=NO	98% (active)	99% (active)	-3%	100% (active)	inactive	inactive	inactive	inactive
CCn1c(-c2nonc2N)nc2cnc(Oc3cccc(NC(=O)c4ccc(OCCCN5CCCCC5)cc4)c3)cc21	12%	38%	-4%	90% (active)	inactive	inactive	inactive	inactive
O=C(Nc1ccc(-c2ccc(-c3nc4ccccc4[nH]3)s2)cc1)c1ccncc1	95% (active)	21%	-5%	94% (active)	inactive	inactive	inactive	inactive
CCN(CC)CCNc1nc(C=Cc2ccc(Cl)cc2)nc2cc3ccccc3cc12	99% (active)	83% (active)	-3%	100% (active)	inactive	inactive	inactive	inactive
CC(C)(C)c1ccc(CNC(=O)c2cc(CNC3CCNCC3)ccc2O)cc1	8%	6%	2%	96% (active)	inactive	inactive	inactive	inactive
